The values that follow come from PubChem BioAssay.

Test [1] can be described thus: inhibitors of TNFa-induced NFkB p65 translocation, primary screen, imaging, HUVEC, MLSMR starter and 10KST1 sets (AID 438;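 active = inhibition above 20% together with a positive visual image hit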;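 note: compound added about 3h40 before a 20 min TNFalpha stimulation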;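 for inhibition: signal is the nuclear over cytoplasmic p65 intensity ratio per well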). The conditions noted are these: HUVEC TNFa-induced p65 nuclear translocation; cell count: measured here: nuclei count (cytotoxicity indicator), at 2.08 µM; inhibition: at 2 µM, stronger effect = higher value, 0% TNFa-plus-vehicle, 100% no-TNFa wells.
A short description of test [2]: reduction of polyQ htt aggregates in cells – imaging, exon1htt(103Q)mCFP cells, high-content imaging, primary screen (AID 483;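 active = visual image review flags a hit and inhibition of aggregation exceeds 20%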;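 note: compound exposure lasted 3 days before fixation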;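 for nuclei count: percent of the per-plate median nuclei count of sample wells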). To be noted: exon1htt(103Q)mCFP cell line, aggregate imaging, at 2 µM; inhibition of aggregation: stronger effect = higher value; nuclei count: measured here: cell count, toxicity.
A short description of test [3]: endothelial E-selectin expression blockers – imaging, HUVEC, immunofluorescence, MLSMR starter and 10KST1 sets, primary screen (AID 487;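 active = visually confirmed hit in the image check and inhibition above 20%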;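 for inhibition: signal is fraction of cell area covered by stained E-selectin grains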;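 for nuclei count: 100% = median nuclei count of all wells on the same plate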). The conditions noted are these: HUVEC TNFalpha-induced E-selectin immunofluorescence imaging, at 2 µM; inhibition: stronger effect = higher value; nuclei count: measured here: cell number, toxicity.
The target in test [4] is Voltage-gated potassium channel subunit beta-2 (Rattus norvegicus) (UniProt P62483). As to the kind of experiment: inhibitors of rat Kvbeta2 reductase activity – biochemical, NADPH fluorescence, primary screen (AID 622;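 active = fluorescence slope higher than the sample average by over 3 SD, cut at about -0.22 in these data, passing the limit was not always enough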;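 note: slope of raw intensity against log time taken from 70 to 1610 s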). To be noted: recombinant KvBeta, 4-cyanobenzaldehyde reduction, at 10 µM, stronger effect = higher value.
Chain of Voltage-gated potassium channel subunit beta-2 (Rattus norvegicus) (P62483 whole entry, looked up): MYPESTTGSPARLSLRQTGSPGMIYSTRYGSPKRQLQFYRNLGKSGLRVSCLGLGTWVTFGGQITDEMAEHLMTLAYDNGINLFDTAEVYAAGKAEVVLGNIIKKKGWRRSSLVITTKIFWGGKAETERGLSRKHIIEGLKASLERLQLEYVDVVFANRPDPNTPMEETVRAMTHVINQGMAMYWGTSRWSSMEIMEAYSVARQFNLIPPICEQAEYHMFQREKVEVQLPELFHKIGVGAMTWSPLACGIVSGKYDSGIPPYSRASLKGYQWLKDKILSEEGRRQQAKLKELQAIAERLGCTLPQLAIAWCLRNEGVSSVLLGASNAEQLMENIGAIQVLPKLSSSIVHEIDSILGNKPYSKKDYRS
For test [5] the target is unchanged. As to the kind of experiment: enhancers of rat Kvbeta2 NADPH turnover – biochemical, NADPH fluorescence, primary screen (AID 623;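 active = NADPH fluorescence slope more negative than the mean of all samples by about 3 SD, 99.7% confidence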;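 note: fluorescence intensity change per second fitted from 20 to 320 s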). The conditions noted are these: Recombinant KvBeta, NADPH fluorescence decrease slope, 10 min; at 10 µM; stronger effect = lower value.
The target in test [6] is Alpha-2C adrenergic receptor (Homo sapiens) (UniProt P18825). As to the kind of experiment: compounds altering alpha2C-coupled GIRK flux – cell-based, HEK293 alpha2C/GIRK1/2, thallium flux, primary screen (AID 624).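 Note: slope of fluorescence ratio to pre-addition baseline per second over 15 to 24 s.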 The conditions noted are these: thallium flux BTC fluorescence, at 10 µM, actives lie on both sides.
Chain of Alpha-2C adrenergic receptor (Homo sapiens) (P18825 whole entry, looked up): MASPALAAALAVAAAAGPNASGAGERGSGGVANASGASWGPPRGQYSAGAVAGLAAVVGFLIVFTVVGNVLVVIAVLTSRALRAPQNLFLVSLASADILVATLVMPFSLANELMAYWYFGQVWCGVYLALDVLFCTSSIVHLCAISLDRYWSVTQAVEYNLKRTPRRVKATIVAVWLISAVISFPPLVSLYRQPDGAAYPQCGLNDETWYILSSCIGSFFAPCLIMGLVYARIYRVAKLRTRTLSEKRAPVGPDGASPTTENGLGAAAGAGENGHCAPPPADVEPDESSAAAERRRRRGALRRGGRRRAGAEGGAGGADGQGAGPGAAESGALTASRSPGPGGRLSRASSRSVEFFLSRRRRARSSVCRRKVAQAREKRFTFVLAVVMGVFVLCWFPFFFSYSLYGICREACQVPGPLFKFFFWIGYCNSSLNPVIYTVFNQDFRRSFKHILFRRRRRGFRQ
Test [7] in a line: blockers of RIG-like receptor reporter activation – cell-based, Sendai virus stimulus, luciferase, 10K MLSCN set, TLR/RLR signaling modifier project, primary screen (AID 602276;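 active = inhibition at or above 50% at 10 µM; inactive = inhibition below 50%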;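 note: firefly luciferase from ISG56 promoter only with Renilla not read in this screen; 0% = Sendai virus plus DMSO and 100% = medium plus DMSO without virus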). To be noted: HEK293 RL24 IRF3 luciferase reporter, at 10 µM, stronger effect = higher value.
Test [8] in a line: TLR3 IRF3 reporter activation blockers – cell-based, poly I:C stimulus, luciferase, 10K MLSCN set, primary screen (AID 602277;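 active = inhibition of the reporter signal at or above 50%; inactive = inhibition below 50%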). To be noted: HEK293-TLR3 RL24 IRF3 luciferase reporter, at 10 µM, stronger effect = higher value.

Calls of active or inactive are those of the source.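 Rule for the calls, unless noted: active = fluorescence slope after compound addition differing from the mean of all screened samples at 99.7% confidence, in either direction; inactive = the rest.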

As for `CC(C)Cn1c(=O)c(C2=NS(=O)(=O)c3ccccc3N2)c(O)c2ccccc21`, the cell count in test [1] turned out to be 407. Also, the inhibition is -0.4% (inactive) in test [1], -61.6% (inactive) in test [3], 15.1% (inactive) in test [7] and 18% (inactive) in test [8]. In test [2], the inhibition of aggregation was 10.3% (inactive). The figures for the nuclei count in test [2] and in test [3] were 93.8% and 125%, respectively. Also, the fluorescence slope in test [4] was -0.353 (inactive). Also, the NADPH fluorescence slope in test [5] was -0.000128 (inactive). For the same compound, the slope in test [6] was 0.00697 (inactive).

On to `Cc1cccc2c(=O)oc(-c3ccc4c(c3)C(=O)N(CC3CCCO3)C4=O)nc12` (centres undefined), for which the cell count in test [1] is 349. Also, the inhibition in test [1] was 1.9% (inactive); in test [3] it was -6.3% (inactive); in test [7], 16.1% (inactive); in test [8] it was 14.4% (inactive). Further, the inhibition of aggregation in test [2] was -22.2% (inactive). The nuclei count was 107% in test [2] and 58.4% in test [3]. Further, the fluorescence slope in test [4] is -0.521 (inactive). For the same compound, in test [5], the NADPH fluorescence slope was 2.4e-05 (inactive). In addition, the slope in test [6] is 0.0053 (inactive).

Consider `Cc1csc(NC(=O)c2cc3c(s2)-c2ccccc2OC3)n1`, for which the cell count in test [1] amounted to 417. The inhibition in test [1] was 8.8% (inactive); in test [3] it was -27.8% (inactive); in test [7] it was -42% (inactive); in test [8] it was -118% (inactive). In addition, in test [2], the inhibition of aggregation was 27.8% (inactive). For the same compound, the nuclei count in test [2] was 121%; in test [3] it was 103%. Also, the fluorescence slope in test [4] is -0.247 (inactive). Also, the NADPH fluorescence slope in test [5] is -1.9e-06 (inactive). Also, in test [6], the slope is 0.00681 (inactive).

In the case of `O=C(CCc1ccccc1)Nc1ccncc1`, in test [1], the cell count worked out at 412. The inhibition in test [1] is 1% (inactive); in test [3], -273% (inactive); in test [7] it was -2.19% (inactive); in test [8], 11.2% (inactive). In test [2], the inhibition of aggregation was 7.9% (inactive). Besides, the nuclei count came out at 94.1% in test [2] and 118% in test [3]. In addition, the fluorescence slope in test [4] is -0.446 (inactive). In addition, the NADPH fluorescence slope in test [5] is -1.1e-05 (inactive). Besides, the slope in test [6] was 0.00342 (inactive).

For the compound `CCOC(=O)C1CCN(c2c(Nc3ccc4c(c3)OCCO4)c(=O)c2=O)CC1`, the cell count in test [1] turned out to be 789. Moreover, the inhibition in test [1] was 4.6% (inactive); in test [3] it was -129% (inactive); in test [7], 44% (inactive); in test [8], 27.5% (inactive). In addition, the inhibition of aggregation in test [2] is 0.6% (inactive). The values for the nuclei count in test [2] and in test [3] were 106% and 125%, respectively. The fluorescence slope in test [4] was -0.622 (inactive). In addition, the NADPH fluorescence slope in test [5] is 2.4e-05 (inactive). Besides, the slope in test [6] is 0.0056 (inactive).

Regarding `COc1cccc(CNC(=O)Cn2c(=O)oc3ccccc32)c1OC`, in test [1], the cell count came out at 603. The inhibition was -4% (inactive) in test [1], -16.3% (inactive) in test [3], 11.8% (inactive) in test [7] and 31% (inactive) in test [8]. In addition, the inhibition of aggregation in test [2] is 2.6% (inactive). The nuclei count in test [2] was 59.7%; in test [3], 88.3%. Moreover, in test [4], the fluorescence slope is -0.53 (inactive). Moreover, the NADPH fluorescence slope in test [5] is -3.1e-05 (inactive). In test [6], the slope was 0.00743 (inactive).

For the compound `O=C(CSc1nnc2ccccn12)NCCN1C(=O)CSC1=O`, the cell count in test [1] turned out to be 701. Also, the inhibition in test [1] was -2.8% (inactive); in test [3] it was -218% (inactive); in test [7] it was 7.75% (inactive); in test [8] it was 2.81% (inactive). Moreover, in test [2], the inhibition of aggregation is -2.4% (inactive). For the same compound, the values for the nuclei count in test [2] and in test [3] were 94.1% and 130%, respectively. Moreover, the fluorescence slope in test [4] is -0.608 (inactive). Moreover, in test [5], the NADPH fluorescence slope was -5.5e-06 (inactive). Further, in test [6], the slope is 0.00611 (inactive).

Consider `COC(=O)c1[nH]c(C)c(/C(O)=C2\C(=O)C(=O)N(CCN3CCOCC3)C2c2cccs2)c1C` (centres undefined), for which, in test [1], the cell count is 450. For the same compound, the inhibition was -4.8% (inactive) in test [1], -53.2% (inactive) in test [3], 15.2% (inactive) in test [7] and 11.2% (inactive) in test [8]. For the same compound, the inhibition of aggregation in test [2] was 2.2% (inactive). The nuclei count stood at 96.3% in test [2] and 126% in test [3]. In addition, the fluorescence slope in test [4] was -0.254 (inactive). Further, the NADPH fluorescence slope in test [5] was -2.8e-05 (inactive). In test [6], the slope was 0.00576 (inactive).

Regarding `CCOC(=O)Nc1ccc2c(c1)N(C(=O)OCCN(C)C)c1ccccc1CC2`, in test [1], the cell count was found to be 425. The inhibition in test [1] was -7.7% (inactive); in test [3], -16.3% (inactive); in test [7], 6.83% (inactive); in test [8] it was 30.5% (inactive). Moreover, the inhibition of aggregation in test [2] is 25.6% (inactive). In addition, the nuclei count is 57.1% in test [2] and 75.4% in test [3]. Also, in test [4], the fluorescence slope was -0.563 (inactive). For the same compound, the NADPH fluorescence slope in test [5] was -2.3e-05 (inactive). For the same compound, the slope in test [6] is 0.00722 (inactive).

For `COc1ccccc1C(=O)N1CCN=C1SCc1cccnc1`, in test [1], the cell count was determined as 266. The inhibition was -0.3% (inactive) in test [1], 0.7% (inactive) in test [3], -7.45% (inactive) in test [7] and 6.88% (inactive) in test [8]. Also, the inhibition of aggregation in test [2] is -22.1% (inactive). The figures for the nuclei count in test [2] and in test [3] were 103% and 97.2%, respectively. The fluorescence slope in test [4] was -0.595 (inactive). In test [5], the NADPH fluorescence slope was -3.9e-05 (inactive). Also, the slope in test [6] was 0.00599 (inactive).

Regarding `O=C(NCCN1CCOCC1)NC1(C(F)(F)F)Oc2ccc(Cl)cc2O1` (centres undefined), the cell count in test [1] was 457. Moreover, the inhibition is 16.3% (inactive) in test [1], -51.7% (inactive) in test [3], 24.6% (inactive) in test [7] and 37.9% (inactive) in test [8]. Further, the inhibition of aggregation in test [2] is 11% (inactive). The nuclei count in test [2] turned out to be 96.4%; in test [3] it was 118%. In addition, in test [4], the fluorescence slope is -0.467 (inactive). Besides, in test [5], the NADPH fluorescence slope was -5.6e-05 (inactive). Besides, the slope in test [6] is 0.00481 (inactive).

On to `CCOc1ccc(NC(=O)Cn2nnc(-c3ccccc3F)n2)cc1`, for which the cell count in test [1] worked out at 513. Further, the inhibition in test [1] is -2.7% (inactive); in test [3] it was -32.4% (inactive); in test [7], 9.14% (inactive); in test [8], 12.8% (inactive). Also, the inhibition of aggregation in test [2] was 19% (inactive). Further, the nuclei count in test [2] amounted to 88.3%; in test [3] it was 103%. Moreover, in test [4], the fluorescence slope was -0.539 (inactive). Moreover, the NADPH fluorescence slope in test [5] was 2.1e-05 (inactive). Moreover, the slope in test [6] is 0.00657 (inactive).

Turning to `Cc1csc2nc(CSc3ccc(Cl)cc3)cn12`, the cell count in test [1] was 41. For the same compound, the inhibition in test [1] was -8.7% (inactive); in test [3], -112% (inactive); in test [7], -42.1% (inactive); in test [8] it was -126% (inactive). For the same compound, the inhibition of aggregation in test [2] was -15% (inactive). The values for the nuclei count in test [2] and in test [3] were 80.6% and 138%, respectively. For the same compound, in test [4], the fluorescence slope was -0.601 (inactive). Further, in test [5], the NADPH fluorescence slope was -2e-05 (inactive). Further, the slope in test [6] is 0.00271 (inactive).

Turning to `O=C(Nc1ccc(N2CCCCC2)cc1)c1ccc(F)cc1`, in test [1], the cell count turned out to be 420. Besides, the inhibition in test [1] was 0.3% (inactive); in test [3] it was -134% (inactive); in test [7] it was -44.9% (inactive); in test [8] it was -140% (inactive). The inhibition of aggregation in test [2] is -17.8% (inactive). The nuclei count in test [2] amounted to 111%; in test [3], 122%. Moreover, the fluorescence slope in test [4] was -0.401 (inactive). For the same compound, in test [5], the NADPH fluorescence slope was -0.000159 (inactive). The slope in test [6] is 0.00518 (inactive).
